PubChem BioAssay AID651744 (Broad Institute, 2012)
Out of some 5,600 compounds screened, about 3,100 (55%) were called active. Not shown: some 3% with an inconclusive outcome.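 The calls were made as follows: active = mean loss of cell viability signal at or above a set limit, and enough replicates individually reaching it; inconclusive = meets only the mean limit or only the replicate share; inactive = meets neither condition.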 So high a share suggests a set chosen from earlier hits. Not all results are given here.

Test: NIH/3T3 fibroblast cytotoxicity, confirmation, cytotoxicity control, cell-based, cherry-pick, single point, set 2 (AID 651744);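 also: 0% = median of neutral control wells and 100% = median of positive control wells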
Details: NIH/3T3 viability, CellTiter-Glo ATP luminescence, 90 h; at 24.9 µM; active compounds read high

Row | SMILES | inhibition
1 | C[C@@H]1CCCCO[C@@H](CN(C)Cc2ccc3c(c2)OCO3)[C@@H](C)CN([C@@H](C)CO)C(=O)c2cc(NC(=O)Nc3ccccc3)ccc2O1 | 16% (inactive)
2 | C[C@@H]1CN([C@H](C)CO)C(=O)c2cccc(NC(=O)NC3CCCCC3)c2O[C@H]1CN(C)Cc1ccc(C(F)(F)F)cc1 | 106% (active)
3 | O=S(=O)(c1ccc(F)cc1)N1CCCCN2[C@H](C1)[C@H](c1ccc(C3=CCCCC3)cc1)[C@@H]2CO | 105% (active)
4 | C[C@@H]1CN([C@@H](C)CO)S(=O)(=O)c2ccc(C#Cc3ccc(F)cc3)cc2O[C@H]1CN(C)C(=O)NC1CCCC1 | 90.7% (active)
5 | C[C@@H]1CCCCO[C@H](CN(C)C(=O)NC2CCCCC2)[C@H](C)CN([C@H](C)CO)C(=O)c2cc(NC(=O)Nc3ccc(F)cc3)ccc2O1 | 1.83% (inactive)
6 | O=C(Nc1ccccc1F)N1CCCCN2[C@H](CO)[C@@H](c3ccc(-c4cccnc4)cc3)[C@H]2C1 | 14.6% (inactive)
7 | C[C@@H]1CN([C@H](C)CO)C(=O)c2cc(NS(C)(=O)=O)ccc2O[C@@H](C)CCCCO[C@H]1CN(C)S(=O)(=O)c1cn(C)cn1 | -25.6% (inactive)
8 | COc1ccccc1-c1ccc2c(c1)O[C@H](CN(C)S(=O)(=O)c1ccc(C)cc1)[C@@H](C)CN([C@H](C)CO)S2(=O)=O | 31.1% (active)
9 | N#C[C@@H]1[C@@H](c2ccc(C#Cc3cccc(F)c3)cc2)[C@@H](CO)N1C(=O)C1CCC1 | 22.8% (inactive)
10 | C[C@@H]1CCCCO[C@H](CN(C)C(=O)Nc2ccc(C(F)(F)F)cc2)[C@H](C)CN([C@H](C)CO)C(=O)c2cc(NC(=O)Nc3ccc(C(F)(F)F)cc3)ccc2O1 | -27.4% (inactive)
11 | COc1ccc(NC(=O)N(C)C[C@@H]2Oc3c(NC(=O)NC4CCCCC4)cccc3C(=O)N([C@@H](C)CO)C[C@@H]2C)cc1 | 2.03% (inactive)
12 | COc1ccc(NC(=O)N(C)C[C@H]2OCCCC[C@H](C)Oc3ccc(NC(=O)Nc4ccc(C(F)(F)F)cc4)cc3C(=O)N([C@@H](C)CO)C[C@@H]2C)cc1 | 20.7% (inactive)
13 | C[C@@H]1CN([C@@H](C)CO)C(=O)c2cc(NC(=O)Nc3cccc4ccccc34)ccc2O[C@@H](C)CCCCO[C@H]1CN(C)Cc1ccccc1 | 104% (active)
14 | C[C@@H]1CCCCO[C@@H](CN(C)Cc2ccccc2)[C@H](C)CN([C@H](C)CO)C(=O)c2cc(NC(=O)Nc3cccc4ccccc34)ccc2O1 | 105% (active)
15 | O=S(=O)(c1ccccc1)N1CC[C@@H]2[C@@H](CO)Nc3ccc(-c4ccccc4F)cc3[C@@H]21 | 23.8% (inactive)
16 | CC(C)C#Cc1ccc([C@H]2[C@H](CO)N3CCCCN(C(=O)NC(C)C)C[C@@H]23)cc1 | 50% (active)
17 | C[C@@H]1CN([C@H](C)CO)S(=O)(=O)c2ccc(C#Cc3ccncc3)cc2O[C@@H]1CN(C)S(=O)(=O)c1ccc(F)cc1 | 27.4% (active)
18 | O=C(CN1CCOCC1)N1CCCCN2[C@@H](CO)[C@H](c3ccc(/C=C/c4ccccc4)cc3)[C@@H]2C1 | 92.5% (active)
19 | C[C@@H]1CN([C@H](C)CO)C(=O)c2cc(NS(=O)(=O)c3cccs3)ccc2O[C@@H](C)CCCCO[C@H]1CN(C)Cc1ccc(C(F)(F)F)cc1 | 103% (active)
20 | COc1ccc(CN(C)C[C@H]2OCCCC[C@H](C)Oc3ccc(NC(=O)Nc4ccc5c(c4)OCO5)cc3C(=O)N([C@H](C)CO)C[C@@H]2C)cc1 | 103% (active)

Row | SMILES | inhibition
21 | COc1cccc(C#Cc2ccc([C@@H]3[C@H](C#N)N[C@H]3CO)cc2)c1 | 61.1% (active)
22 | N#Cc1ccc(-c2ccc3c(c2)[C@@H]2[C@@H](CCN2C(=O)Cc2ccncc2)[C@@H](CO)N3)cc1 | 14.4% (inactive)
23 | COc1ccc(NC(=O)N2CC[C@@H]3[C@@H](CO)N(C)c4ccc(-c5cccc(F)c5)cc4[C@@H]32)cc1 | 20.7% (inactive)
24 | COc1ccc(S(=O)(=O)N2CCCCN3[C@H](CO)[C@@H](c4ccc(C#CC(C)C)cc4)[C@H]3C2)cc1 | 105% (active)
25 | C[C@H]1CN([C@@H](C)CO)C(=O)Cc2cc(NC(=O)Cc3cn(C)c4ccccc34)ccc2O[C@@H]1CN(C)Cc1ccccc1 | 18.1% (inactive)
26 | O=C(NCC1CCCCC1)[C@H]1[C@H](CO)[C@H]2Cn3c(cccc3=O)[C@H]2N1C(=O)CC1CC1 | 2.76% (inactive)
27 | CN1C(=O)c2cc(NC(=O)c3cnccn3)ccc2OC[C@@H]2O[C@@H](CC(=O)N[C@H]3CCN(Cc4ccccc4)C3)CC[C@H]21 | -12.6% (inactive)
28 | C[C@H](CO)N1C[C@H](C)[C@H](CN(C)S(=O)(=O)c2ccccc2)Oc2ncc(-c3cccc(C(F)(F)F)c3)cc2C1=O | 41.1% (active)
29 | C[C@H](CO)N1C[C@H](C)[C@@H](CN(C)S(=O)(=O)c2ccccc2)Oc2ncc(C#Cc3ccccc3F)cc2C1=O | 69.9% (active)
30 | C[C@@H]1CN([C@H](C)CO)C(=O)c2cccc(NC(=O)c3ccc(-c4nccs4)cc3)c2O[C@@H]1CN(C)C(=O)Nc1ccc(C(F)(F)F)cc1 | 44% (active)
31 | CC(C)CC#Cc1ccc2c(c1)O[C@H](CN(C)S(=O)(=O)c1cccc(F)c1)[C@@H](C)CN([C@@H](C)CO)S2(=O)=O | 105% (active)
32 | CCC(=O)N1CC[C@@H]2[C@@H](CO)N(C)c3ccc(-c4ccc(F)cc4)cc3[C@@H]21 | 12.2% (inactive)
33 | C[C@H](CO)N1C[C@H](C)[C@H](CN(C)C(=O)Nc2ccc3c(c2)OCO3)Oc2ncc(C#Cc3cccc(F)c3)cc2C1=O | 103% (active)
34 | C[C@H]1CN([C@@H](C)CO)S(=O)(=O)c2ccc(C#CC3CCCC3)cc2O[C@H]1CN(C)C(=O)Cc1ccncc1 | 103% (active)
35 | O=C(Nc1ccccc1)N1CCCCN2[C@H](CO)[C@@H](c3ccc(C#Cc4ccccn4)cc3)[C@H]2C1 | 9.74% (inactive)
36 | O=C(Nc1cc(Cl)cc(Cl)c1)N[C@H]1CC[C@@H](CCNS(=O)(=O)c2cccc(F)c2)O[C@H]1CO | 57.3% (active)
37 | C[C@@H]1CN([C@H](C)CO)S(=O)(=O)c2ccc(C#CC3CCCC3)cc2O[C@@H]1CN(C)Cc1cccnc1 | 104% (active)
38 | CC(C)NC(=O)Nc1ccc2c(c1)C(=O)N([C@@H](C)CO)C[C@H](C)[C@H](CN(C)S(=O)(=O)c1ccc(Cl)cc1)OCCCC[C@H](C)O2 | 14% (inactive)
39 | C[C@@H]1CCCCO[C@H](CN(C)Cc2ccccc2)[C@@H](C)CN([C@@H](C)CO)C(=O)c2cc(NC(=O)Nc3ccc(F)cc3)ccc2O1 | 103% (active)
40 | C[C@@H]1CN([C@@H](C)CO)S(=O)(=O)c2ccc(C#CCN(C)C)cc2O[C@H]1CN(C)C(=O)C1CC1 | 15.6% (inactive)

Row | SMILES | inhibition
41 | C[C@@H]1CN([C@@H](C)CO)S(=O)(=O)c2ccc(C#Cc3ccccc3)cc2O[C@@H]1CN(C)C(=O)Nc1ccccc1 | 49.1% (active)
42 | C[C@@H]1CN([C@H](C)CO)S(=O)(=O)c2ccc(C3=CCCC3)cc2O[C@H]1CN(C)Cc1ccccc1F | 106% (active)
43 | CNC[C@@H]1Oc2cc(C#CCC3CCCC3)ccc2S(=O)(=O)N([C@H](C)CO)C[C@H]1C | 105% (active)
44 | C[C@@H](O)C#Cc1ccc([C@@H]2[C@H](CO)N3CCCCN(S(=O)(=O)c4ccccc4)C[C@@H]23)cc1 | 3.32% (inactive)
45 | COc1ccc(S(=O)(=O)N(C)C[C@H]2Oc3c(NC(=O)Nc4cccc5ccccc45)cccc3C(=O)N([C@@H](C)CO)C[C@H]2C)cc1 | 26.1% (inactive)
46 | N#C[C@H]1[C@@H](c2ccc(C3=CCCCC3)cc2)[C@@H](CO)N1C(=O)NC1CCCCC1 | 60.1% (active)
47 | C[C@@H]1CN([C@H](C)CO)C(=O)c2cccc(NC(=O)c3cnccn3)c2O[C@@H]1CN(C)Cc1ccc(C(=O)Nc2ccccc2N)cc1 | 68.5% (active)
48 | C[C@@H]1CCCCO[C@H](CN(C)C(=O)Nc2cccc3ccccc23)[C@H](C)CN([C@H](C)CO)C(=O)c2cc(NS(=O)(=O)c3cccs3)ccc2O1 | 2.06% (inactive)
49 | C[C@@H]1CN([C@H](C)CO)S(=O)(=O)c2ccc(C#CCC3CCCC3)cc2O[C@H]1CN(C)C(=O)CC1CC1 | 103% (active)
50 | COCCNC[C@@H]1[C@H](c2ccccc2)[C@H](CO)N1c1nc(C)c(C)s1 | 5.9% (inactive)
51 | OC[C@@H]1[C@H](c2ccc(C#CC3CC3)cc2)[C@@H]2CN(CCC(F)(F)F)CCCCN12 | 102% (active)
52 | Cc1noc(C)c1S(=O)(=O)N(C)C[C@H]1Oc2ccc(N(C)C)cc2CC(=O)N([C@H](C)CO)C[C@@H]1C | -3.27% (inactive)
53 | C[C@H](CO)N1C[C@H](C)[C@H](CN(C)S(=O)(=O)c2ccc(F)cc2)OCCCC[C@H](C)Oc2ccc(NS(=O)(=O)c3ccc(Cl)cc3)cc2C1=O | 18.4% (inactive)
54 | C[C@H]1CCCCO[C@@H](CN(C)C(=O)NC2CCCCC2)[C@@H](C)CN([C@@H](C)CO)C(=O)c2cc(NS(=O)(=O)c3ccc(Cl)cc3)ccc2O1 | 15.4% (inactive)
55 | Cc1ccc(-c2ccc3c(c2)O[C@H](CN(C)C)[C@@H](C)CN([C@H](C)CO)S3(=O)=O)cc1 | 25.3% (active)
56 | COCC#Cc1ccc([C@@H]2[C@H](CO)N3CCCCN(C(=O)CN(C)C)C[C@@H]23)cc1 | -6.74% (inactive)
57 | Cc1cccc(-c2ccc([C@@H]3[C@@H](CO)N4CCCCN(S(=O)(=O)c5cccs5)C[C@H]34)cc2)c1 | 95.2% (active)
58 | O=C(CN1CCOCC1)N1CCCCN2[C@@H](CO)[C@H](c3ccc(-c4ccccc4)cc3)[C@@H]2C1 | 6.88% (inactive)
59 | O=S(=O)(Cc1ccccc1)N1CCCCN2[C@@H](CO)[C@H](c3ccc(-c4ccccc4)cc3)[C@@H]2C1 | 106% (active)
60 | N#C[C@@H]1[C@@H](c2ccccc2)[C@@H](CO)N1C(=O)Cc1ccccc1 | 17% (inactive)
